The record followed here is PubChem BioAssay (Tox21).

The target in test [1] is Thyrotropin-releasing hormone receptor (Homo sapiens) (UniProt P34981). Description: qHTS assay to identify small molecule agonists of the thyrotropin-releasing hormone receptor (TRHR) signaling pathway (AID 1346891; calls by dose curve; also: series mostly up to about 58 µM). In a few lines:
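Screening of agonists relied on calcium signalling in HEK293 cells expressing human TRHR: dye loading 2 h at 37 °C preceded compound addition and a 3-min fluorescence time course.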

Test [2] is described as follows: Human pregnane X receptor (PXR) small molecule agonists, qHTS cell viability counter screen (AID 1346977). Also: nearly all actives have a fitted effect of over 50% in size. The method, boiled down: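 Tox21 qHTS format; PXR-Luc HepG2, 2,000/well, charcoal-stripped FBS 5%. Cpd exposure 24hr. Read: CellTiter-Fluor fluorescence, multiplexed with luciferase.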
Test [3] is described as follows: Caspase-3/7 induction in HepG2 cells by small molecules, qHTS assay (AID 1346978). Also: nearly all actives have a fitted effect of over 15% in size. The method, boiled down: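 Wild-type HepG2 cells, 2,000/well, settled 5 hr at 37 C and 5% CO2, then compound-treated for 17 hr; caspase-3/7 activity read by luminescent Caspase-Glo 3/7 after 30 min at room temperature.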
Test [4] can be described thus: Caspase-3/7 induction in CHO-K1 cells by small molecules, qHTS cell viability counter screen (AID 1346979). Also: nearly all actives have a fitted effect of over 35% in size. In a few lines:
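CellTiter-Fluor viability check, qHTS format: wild-type CHO-K1, 16hr compound treatment, 1hr reagent incubation, fluorescence read.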

Test [5] can be described thus: Caspase-3/7 induction in CHO-K1 cells by small molecules, qHTS assay (AID 1346980). Also: nearly all actives have a fitted effect of over 15% in size. The method, boiled down:
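Wild-type CHO-K1 cells exposed to compounds for 17hr at 37 C, 5% CO2. Caspase-3/7 activity then measured by Caspase-Glo 3/7 luminescence after 30min at room temperature.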

The nature of test [6]: Caspase-3/7 induction in HepG2 cells by small molecules, qHTS cell viability counter screen (AID 1346981). Also: series mostly up to about 92 µM; nearly all actives have a fitted effect of over 30% in size. The method, boiled down:
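Wild-type HepG2 cells (2,000/well) were allowed to settle for 5 hr at 37 C, 5% CO2, then dosed with compounds in DMSO by pin transfer. After 16 hr at 37 C, CellTiter-Fluor was added and fluorescence read 1 hr later.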

Test [7] concerns the target Nuclear receptor subfamily 1 group I member 2 (Homo sapiens) (UniProt O75469). Description: Human pregnane X receptor (PXR) small molecule agonists, qHTS assay (AID 1346982). Also: nearly all actives have a fitted effect of over 35% in size. Also: potency is read from the fitted curve at half-maximal effect. The method, boiled down: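 PXR-Luc HepG2 cells (CYP3A4 promoter-driven luciferase) were seeded in medium with 5% charcoal-stripped FBS, left 5 hr at 37 C, then exposed to compounds in DMSO for 24 hr. Luminescence was read after ONE-Glo addition.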

Test [8] concerns the target Nuclear receptor subfamily 1 group I member 2 (Rattus norvegicus) (UniProt Q9R1A7). Description: Rat pregnane X receptor (rPXR) activation by small molecules, qHTS assay (AID 1346983). Also: nearly all actives have a fitted effect of over 20% in size. The note with it: rPXR luciferase reporter cells, One-Glo luminescence, 24 h; max activation: stronger effect = higher value. The method, boiled down:
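Cell-based rPXR activation assay: rPXR cells, 2,000 per well, rested 5hr at 37 C, then exposed to compounds in DMSO for 24 hr at 37 C. Luciferase activity read by One-Glo luminescence after 30 min at room temperature.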

Test [9] concerns the target Nuclear receptor subfamily 1 group I member 2 (Homo sapiens) (UniProt O75469). Nature of the test: CYP3A4 induction through human pregnane X receptor (PXR) by small molecules, qHTS assay (AID 1346984). Also: nearly all actives have a fitted effect of over 40% in size. In a few lines:
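DPX-2 cells (HepG2 co-transfected with PXR and CYP3A4 promoter-luciferase) treated with compounds 24 h at 37C; luciferin-IPA CYP3A4 substrate 3uM final added for 3 h, then One-Glo; luminescence read. qHTS format.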

For test [10] the target is unchanged. Description: Human pregnane X receptor (PXR) activation by small molecules, qHTS assay (AID 1346985). Also: nearly all actives have a fitted effect of over 40% in size. In a few lines: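 DPX-2 cells (HepG2 co-transfected with a PXR response element and a CYP3A4-promoter luciferase construct) were seeded at 2,000 per well, rested 5 hr at 37C, then exposed to DMSO-dissolved compounds for 24 hr. Activation was read as luciferase luminescence.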

A number with no mark means an inactive call. Records with an inconclusive call do not appear. Calls of active or inactive are those of the source. Unless noted, calls follow the shape of the dose curve; as a rule, active = well fitted curve in the direction sought with a large enough effect in the repeat runs; inconclusive = weak or mixed curves; inactive = no such curve, though single readings can be large; an effect the other way counts as inactive or inconclusive.
% is scaled to controls: 0 for no effect and ±100 for the full control effect.

Chain of Thyrotropin-releasing hormone receptor (Homo sapiens) (P34981 whole entry, looked up): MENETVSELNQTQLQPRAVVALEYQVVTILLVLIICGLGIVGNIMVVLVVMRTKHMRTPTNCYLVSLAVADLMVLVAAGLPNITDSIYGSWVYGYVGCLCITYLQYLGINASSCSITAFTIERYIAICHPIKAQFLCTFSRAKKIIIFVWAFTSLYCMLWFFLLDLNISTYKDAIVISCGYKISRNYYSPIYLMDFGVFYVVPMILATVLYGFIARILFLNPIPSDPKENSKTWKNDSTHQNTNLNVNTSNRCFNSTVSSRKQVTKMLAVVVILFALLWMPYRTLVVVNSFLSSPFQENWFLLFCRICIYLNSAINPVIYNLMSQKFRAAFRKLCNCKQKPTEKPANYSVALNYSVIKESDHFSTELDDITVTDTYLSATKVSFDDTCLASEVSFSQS
Chain of Nuclear receptor subfamily 1 group I member 2 (Rattus norvegicus) (Q9R1A7 whole entry, looked up): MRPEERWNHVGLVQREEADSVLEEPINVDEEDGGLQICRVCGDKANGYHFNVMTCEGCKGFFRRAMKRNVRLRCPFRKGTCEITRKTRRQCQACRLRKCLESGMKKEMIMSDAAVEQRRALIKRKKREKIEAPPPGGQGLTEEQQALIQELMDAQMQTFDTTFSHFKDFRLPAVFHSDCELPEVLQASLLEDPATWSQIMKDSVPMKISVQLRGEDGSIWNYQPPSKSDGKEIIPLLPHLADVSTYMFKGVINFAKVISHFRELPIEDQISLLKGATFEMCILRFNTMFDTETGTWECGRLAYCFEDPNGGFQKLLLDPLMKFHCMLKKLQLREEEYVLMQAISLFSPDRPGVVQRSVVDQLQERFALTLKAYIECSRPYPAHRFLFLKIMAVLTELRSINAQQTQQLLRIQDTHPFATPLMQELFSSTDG
Chain of Nuclear receptor subfamily 1 group I member 2 (Homo sapiens) (O75469 whole entry, looked up): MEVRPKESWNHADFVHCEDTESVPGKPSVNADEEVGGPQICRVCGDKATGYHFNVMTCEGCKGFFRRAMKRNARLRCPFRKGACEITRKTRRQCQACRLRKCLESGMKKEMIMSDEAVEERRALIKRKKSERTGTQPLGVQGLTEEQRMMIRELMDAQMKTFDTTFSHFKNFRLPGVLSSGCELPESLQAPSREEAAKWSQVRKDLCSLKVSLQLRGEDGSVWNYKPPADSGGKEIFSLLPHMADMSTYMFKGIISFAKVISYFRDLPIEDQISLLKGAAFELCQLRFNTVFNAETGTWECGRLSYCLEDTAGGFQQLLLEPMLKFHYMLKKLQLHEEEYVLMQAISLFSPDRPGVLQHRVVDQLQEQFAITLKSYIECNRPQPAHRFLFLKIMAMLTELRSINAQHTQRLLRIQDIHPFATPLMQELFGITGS

`CC1(C)CC(O)CC(C)(C)N1[O]`: the call in [1] was inactive. Further, the Potency result in [2], in test [3], in test [4], in test [5], in [6] and in test [7] was “inactive” throughout.
`CC(C)(C)c1cc(C=O)cc(C(C)(C)C)c1O`: the call in test [1] was inactive. For the same compound, the Potency result in test [2], in test [3], in test [4], in test [5], in test [6] and in test [7] was “inactive” in each case.
On to `CC(C)=CCC[C@H](C)CCO`, for which the result in [1] was inactive. Also, the Potency entry in test [2], in [3], in [4], in test [5], in test [6] and in test [7] was “inactive” throughout.
On to `NC(=O)c1ccccc1C(N)=O`, for which the result in test [1] was inactive. Further, the Potency result in [2], in test [3], in test [4], in test [5], in [6] and in test [7] was “inactive” in each case.
`Cc1ccccc1CCO`: the compound was called inactive in test [1]. Also, the Potency entry in test [2], in [3], in test [4], in [5], in test [6] and in test [7] was “inactive” throughout.
As for `CC(CN=Cc1ccccc1O)N=Cc1ccccc1O` (stereo not given), the outcome in test [1] was inactive. Also, the Potency entry in test [2], in [3], in [4], in test [5], in test [6] and in test [7] was “inactive” throughout.
Consider `O=C(c1ccco1)N1CCNCC1`, for which, in test [1], the outcome was inactive. Moreover, the Potency entry in test [2], in test [3], in test [4], in test [5], in test [6] and in test [7] was “inactive” throughout.
As to `CC(O)C(C)O` (stereo not given), the call in test [1] was inactive. Besides, the Potency entry in test [2], in test [3], in test [4], in [5], in test [6] and in test [7] was “inactive” throughout.
`c1ccc(CCNc2nc(-c3ccccc3)cs2)cc1`: the compound was called inactive in [1]. Further, the Potency result in [2], in [3], in test [4], in test [5] and in test [6] was “inactive” in each case. For the same compound, the Potency in test [7] was 3.76 µM (active).
Regarding `O=C(Cl)c1cc(Cl)cc(Cl)c1`, the result in test [1] was inactive. For the same compound, the Potency entry in test [2], in [3], in [4], in [5], in test [6] and in test [7] was “inactive” in each case.
In the case of `C1=COCCC1`, the compound was called inactive in [1]. Further, the Potency entry in [2], in [3], in [4], in test [5], in [6] and in [7] was “inactive” throughout.
As to `NCCOCCOCCN`, the outcome in test [1] was inactive. Further, the Potency result in test [2], in test [3], in [4], in [5], in [6] and in test [7] was “inactive” in each case.
In the case of `CCCC(=O)OCc1ccccc1`, the compound was called inactive in [1]. The Potency entry in test [2], in [3], in test [4], in [5], in [6] and in [7] was “inactive” each time.
For the compound `CCCc1ccc(OC)cc1`, the compound was called inactive in [1]. The Potency entry in test [2], in test [3], in [4], in [5], in test [6] and in test [7] was “inactive” in each case.
As for `CC(CCl)OC(C)CCl` (stereo not given), in [1], the compound was called inactive. Besides, the Potency entry in test [2], in [3], in test [4], in test [5], in test [6] and in test [7] was “inactive” in each case.
In the case of `O=C(O)c1ccc(O)c(O)c1`, the call in test [1] was inactive. Further, the Potency result in test [2], in test [3], in [4], in [5], in test [6] and in [7] was “inactive” each time.
Regarding `CCCCOc1ccc(N)cc1`, the result in [1] was inactive. In addition, the Potency entry in test [2], in test [3], in [4], in [5] and in test [6] was “inactive” throughout. Moreover, the Potency in test [7] was 54.5 µM (active).
`CCOC(C)OCC`: the compound was classed as inactive in test [1]. Moreover, the Potency entry in test [2], in test [3], in [4], in test [5], in test [6] and in [7] was “inactive” in each case. The Potency result in test [9] and in [10] was “inactive” each time. The max activation in [8] was -4.85%.
Turning to `O=C(OC1C[C@H]2CC[C@@H](C1)[N+]21CCCC1)C(O)(c1ccccc1)c1ccccc1` (stereo not given in full), in test [1], the outcome was inactive. The Potency entry in test [2], in [3], in test [4], in [5], in [6] and in [7] was “inactive” each time. Further, the Potency entry in test [9] and in [10] was “inactive” throughout. In addition, in [8], the max activation is -1.51%.
Consider `CC(C)CCCCCOC(=O)CS`, for which the compound was classed as inactive in test [1]. The Potency result in test [2], in test [3] and in [5] was “inactive” each time.
On to `O=C(O)c1c2ccccc2cc2ccccc12`, for which the call in test [1] was inactive. The Potency entry in test [2], in test [3], in test [5], in test [6] and in test [7] was “inactive” each time.
For the compound `OCC(O)c1ccccc1` (stereo not given), in [1], the compound was called inactive. The Potency result in [2], in test [3], in test [4], in test [5] and in test [7] was “inactive” in each case.
In the case of `C=CC(=O)OCCCCCCCCCC`, the result in test [1] was inactive. Also, the Potency entry in test [2], in test [3], in [4], in test [5] and in test [7] was “inactive” throughout.
Regarding `CC(C)Cc1nccs1`, in [1], the call was inactive. Moreover, the Potency entry in test [2], in test [3], in test [4], in test [5] and in test [7] was “inactive” throughout.
With `O=C(O)c1ccc2c(c1)nc(C(=O)NC1CCN(C3CC3)CC1)n2Cc1cc(-c2ccc(Cl)s2)on1`, the activation in test [1] is 2.01% [at 11.8 µM]; in test [7] it was -32.3% [at 19 µM]. In addition, the activity change, negative = cytotoxicity was 17.8% [at 19 µM] in [2] and 3.23% [at 19 µM] in test [6]. Also, in test [3], the caspase activation was -0.956% [at 19 µM]. Moreover, the caspase-3/7 activation in test [5] was 9.35% [at 19 µM].
Take `COc1cc(C)c(Cc2cnc(N)nc2N)cc1OC`: the compound was classed as inactive in [1]. Moreover, the Potency entry in [2], in test [3], in [4], in test [5], in [6] and in test [7] was “inactive” throughout. Besides, the Potency result in test [9] and in [10] was “inactive” throughout. Further, the max activation in test [8] is -0.291%.
With `CC(COc1ccccc1)NC(C)C(O)c1ccc(O)cc1` (stereo not given), in test [1], the outcome was inactive. Also, the Potency entry in test [2], in test [3], in test [4], in [5], in test [6] and in test [9] was “inactive” throughout. For the same compound, in [10], the Potency entry is “inactive”. The Potency in test [7] was 23.7 µM (active). For the same compound, the max activation in test [8] was 3.54%.
With `CCC(=O)O[C@@H]1C[C@H]2CC[C@]1(C)C2(C)C`, in test [1], the call was inactive. Also, the Potency entry in [2], in test [3], in test [4], in test [5] and in test [7] was “inactive” each time.
Regarding `CC(C)NC(=O)c1ccccc1N`, the compound was classed as inactive in test [1]. In addition, the Potency entry in test [2], in test [3], in test [4], in [5] and in test [7] was “inactive” throughout.
